The text below walks through data of PubChem BioAssay (NCATS).

Records with an inconclusive call do not appear. Values without a mark were called inactive. The call rests on the fitted dose curve; in most records, active means well fitted curve in either direction with a large enough effect (not every such curve was filed as active); inconclusive means small, poorly fitted or top-dose-only effect, or another doubt; inactive means flat fitted curve, though single readings scatter.
On the % scale 0 is the no-effect control and ±100 the full control effect.

A short description of the test: NFAT Signaling Pathway (AID 444).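 Further: carbachol stimulus at about its EC50 of 1 µM final.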 The following applies: Jurkat NFAT-bla M1, carbachol, beta-lactamase ratio, 5 h; at 7.69 µM (top of the series) unless noted. A digest of the protocol:
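Read-out: CCF4 FRET ratio (460 nm/530 nm) after 1 h RT dye loading, used for %activity and AC50 from titration series. Cells: Jurkat NFAT-β-lactamase/M1 line, treated with compound plus 1 uM carbachol for 5 h, 37 °C.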
Consider `COc1ncc2nc(-c3cc(F)cc(F)c3)c(=O)n(CCC#N)c2n1`, for which the activity change, negative = inhibition is -5.52%.

On to `Cc1nc2cnc(Nc3ccccc3)nc2n(C)c1=O`, for which the activity change, negative = inhibition is -8.95%.

With `COc1ccc(-n2c(=O)c(C)nc3cnc(Oc4ccccc4)nc32)cc1`, the activity change, negative = inhibition is 4.01%.

`COc1ccccc1CCn1c(=O)c(-c2cc(F)cc(F)c2)nc2cncnc21`: the activity change, negative = inhibition is -7.47%.

Turning to `COc1cccc(-c2ccc3ncnc(NC4CCNCC4)c3c2)c1`, the activity change, negative = inhibition is 13.6%.

In the case of `COc1cccc(-c2cc(NCc3cccs3)ncn2)c1`, the activity change, negative = inhibition is 17%.

As to `Cn1c(=O)c(-c2cc(F)cc(F)c2)nc2cnc(Oc3ccccc3)nc21`, the activity change, negative = inhibition was 3.31%.

Consider `CNc1nc(-c2ccccc2Cl)nc2ccccc12`, for which the activity change, negative = inhibition was 12.6%.

Consider `O=C(O)C1CCN(c2ncnc3ccc(-c4ccccc4C(F)(F)F)cc23)CC1`, for which the activity change, negative = inhibition is 6.97%.

On to `CC(=O)NCCNc1nc(-c2ccccc2Cl)nc2ccccc12`, for which the activity change, negative = inhibition is -5.34%.

Consider `CN(C)c1ccc(-c2cncnc2NCc2cccs2)cc1`, for which the activity change, negative = inhibition is 2.25%.

In the case of `O=c1c(-c2ccc(F)cc2)nc2cnc(N3CCOCC3)nc2n1C[C@H]1CCCO1`, the activity change, negative = inhibition was 1.18%.

In the case of `Cc1cccc(CNc2ncncc2-c2cccc(C#N)c2)c1`, the activity change, negative = inhibition was -8.33%.

As for `COc1ccc(Oc2ncc3nc(-c4ccc(OC)cc4)c(=O)n(Cc4cccs4)c3n2)cc1`, the activity change, negative = inhibition is 2.5%.

For `Cc1cccc(CNc2ncncc2-c2ccc3c(c2)OCO3)c1`, the activity change, negative = inhibition was -2.79%.

For `N#CCCn1c(=O)cnc2cnc(N3CCOCC3)nc21`, the activity change, negative = inhibition is -0.169%.

For `COc1ncc2nc(-c3cccs3)c(=O)n(-c3ccccc3)c2n1`, the activity change, negative = inhibition is -4.96%.

As to `COc1ccc2[nH]cc(CCNc3cc(-c4ccccc4C(F)(F)F)ncn3)c2c1`, the activity change, negative = inhibition was 14%.

On to `Cc1nc2cnc(Oc3cccc(Cl)c3)nc2n(CCC#N)c1=O`, for which the activity change, negative = inhibition was 1.8%.

On to `COc1ncc2ncc(=O)n(C)c2n1`, for which the activity change, negative = inhibition is 2.1%.

For `c1ccc2c(-n3ccnc3)nc(-c3ccoc3)nc2c1`, the activity change, negative = inhibition was 3.28%.

`COc1cccc(-c2nccc(-n3ccnc3)n2)c1`: the activity change, negative = inhibition is 14%.

Take `CN(C)c1ccc(-c2cc(-n3ccnc3)ncn2)cc1`: the activity change, negative = inhibition is 9.75%.
